Experimental data from PubChem BioAssay.
Calls of active or inactive are those of the source. Unless noted, no rule for the calls is given here.

Assays:
[1] = test system: Wnt5a (protein binding on small-molecule microarray); assay: Wnt5a binders on small-molecule microarray, primary screen, biophysical, 635/667 nm fluorescence (AID 1142); conditions: 635 nm fluorescence, higher = more signal;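 also: fluorescence read at 667 nm with signal to noise per printed feature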
[2] = cell viability in Huh7 cells, primary screen, cytotoxicity control for HCV replication inhibitor project, CellTiter-Glo luminescence, basal, 48 h (AID 1143); conditions: Huh7 HCV replicon, higher = more signal, called active from +8 up or from −8 down;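 also: Huh7 hepatoma cells carrying a hepatitis C replication reporter with no stimulus; test concentration not given here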
[3] = P. aeruginosa biofilm formation inhibitors, primary screen, PAO1 strain, BacTiter-Glo luminescence, LB-PBS (AID 1144); conditions: 12 h, higher = more signal
[4] = CREB reporter modulators without forskolin, primary screen, cell-based, PC12, CRE-LacZ reporter, unstimulated (AID 1145); conditions: no forskolin, luminescence, 4.5 h, higher = more signal, called active from +8 up or from −8 down
[5] = CREB reporter modulators under forskolin, primary screen, cell-based, PC12, CRE-LacZ reporter, forskolin-stimulated (AID 1146); conditions: luminescence, 4.5 h, higher = more signal, called active from +8 up or from −8 down;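 also: PC12 cells with 6xCRE LacZ reporter stimulated by forskolin 10 µM; beta-galactosidase reporter signal reflecting CREB driven transcription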
[6] = target: Streptavidin (Streptomyces avidinii) (UniProt P22629); assay: streptavidin binders on small-molecule microarray, primary screen, artefact control for SMM compound annotation, biophysical, 635/667 nm fluorescence (AID 1147); conditions: streptavidin binding, higher = more signal;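 also: signal reflects streptavidin binding to arrayed compounds as a control protein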
[7] = small-molecule binders of probe aInhba, primary screen, biochemical, small-molecule microarray, 635/667 nm fluorescence (AID 1148); conditions: higher = more signal;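 also: score merges 667nm spot fluorescence with signal-to-noise for antibody binding to printed compounds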
Torsin-1A (Homo sapiens) [8] = target: Torsin-1A (Homo sapiens) (UniProt O14656); assay: torsin A binders from cell lysate, primary screen, small-molecule microarray, wild-type, 635/667 nm (AID 1149); conditions: COS7 hTOR1A-WT lysate, 635 nm fluorescence, higher = more signal
Torsin-1A (Homo sapiens) [9] = target: Torsin-1A (Homo sapiens) (UniProt O14656); assay: small-molecule binders of mutant TOR1A in lysate, primary screen, cell lysate, small-molecule microarray, COS7 lysate, 635/667 nm fluorescence (AID 1150); conditions: COS7 hTOR1A mutant lysate, 635 nm fluorescence, higher = more signal;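 also: score pools 667 nm emission and signal to noise measuring lysate protein binding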
[10] = test system: Sonic hedgehog protein (Shh); assay: small-molecule binders of Shh protein, primary screen, biochemical, small-molecule microarray, 635/667 nm fluorescence (AID 1151); conditions: small-molecule microarray binding, 635 nm fluorescence; higher = more signal;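 also: Shh protein binding to compounds spotted on small-molecule microarray slides; score combines spot fluorescence intensity with signal-to-noise across triplicate slides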

Torsin-1A (Homo sapiens), sequence (O14656 whole entry, looked up): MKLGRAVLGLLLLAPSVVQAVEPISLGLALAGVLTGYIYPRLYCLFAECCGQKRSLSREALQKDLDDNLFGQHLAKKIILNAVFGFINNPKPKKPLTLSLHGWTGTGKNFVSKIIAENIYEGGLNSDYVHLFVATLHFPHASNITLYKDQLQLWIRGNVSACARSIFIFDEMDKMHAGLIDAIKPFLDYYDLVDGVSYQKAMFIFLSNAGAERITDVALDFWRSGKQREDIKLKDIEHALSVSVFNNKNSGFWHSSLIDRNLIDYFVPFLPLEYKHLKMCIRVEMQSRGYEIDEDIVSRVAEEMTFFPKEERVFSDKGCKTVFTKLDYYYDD
Streptavidin (Streptomyces avidinii), sequence (P22629 whole entry, looked up): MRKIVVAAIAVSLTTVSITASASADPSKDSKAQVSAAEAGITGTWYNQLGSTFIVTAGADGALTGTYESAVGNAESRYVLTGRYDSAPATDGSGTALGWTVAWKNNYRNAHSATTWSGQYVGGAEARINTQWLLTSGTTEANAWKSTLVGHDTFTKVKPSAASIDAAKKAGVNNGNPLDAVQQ

Compound	composite z-score [1]	z-score [2]	z-score [3]	z-score [4]	z-score [5]	composite z-score [6]	composite z-score [7]	composite z-score (Torsin-1A (Homo sapiens) [8])	composite z-score (Torsin-1A (Homo sapiens) [9])	composite z-score [10]
CS(=O)(=O)CCOC(=O)C1=CC(c2ccc(CO)cc2)=CC(c2cccs2)N(Cc2cccc(OC(F)(F)F)c2)C=C1C(=O)OCCS(C)(=O)=O (stereo not given)	0.104	-3.67 (inactive)	0.676 (inactive)	0.695 (inactive)	-2.12 (inactive)	1.72	0.0047	1.45	0.543	0.75
CCCNC(=O)[C@@]1(C)c2ccccc2C(=O)N(C(C)C)[C@H]1c1ccc(CO)cc1	0.182	-4.29 (inactive)	-0.744 (inactive)	0.0279 (inactive)	0.155 (inactive)	-0.586	-0.0791	0.398	-0.435	-0.946
CCCNC(=O)[C@@]1(C)c2ccccc2C(=O)N(Cc2cc(C(F)(F)F)cc(C(F)(F)F)c2)[C@H]1c1ccc(CO)cc1	-0.332	-5.52 (inactive)	-0.889 (inactive)	0.0548 (inactive)	0.532 (inactive)	-0.974	-0.128	-0.0659	-0.216	0.103
COCCn1c(C(=O)N2CCCC2)cc2c1C[C@H]1CN(C(=O)c3ccccc3)[C@@](Cc3ccc(OC)cc3)(C(=O)OC)[C@@H]21	0.644	-1.54 (inactive)	-0.2 (inactive)	-0.751 (inactive)	0.699 (inactive)	2.01	0.739	-0.141	1.29	-0.89
CC(=O)n1cc(C(O)C2C=CC3C(=O)N(c4ccccc4)C(=O)C3N2Nc2ccc(C#N)cc2)c2ccccc21 (stereo not given)	0.523	0.853 (inactive)	-0.935 (inactive)	-0.512 (inactive)	0.1 (inactive)	0.846	0.11	-0.467	0.522	-0.38
C=CC[C@]1(C(=O)O)N=C(c2ccc(OCCCO)cc2)O[C@H]1c1ccccc1CN=[N+]=[N-]	0.0194	0.101 (inactive)	0.874 (inactive)	0.274 (inactive)	-0.0119 (inactive)	-0.0336	-0.108	0.0499	0.416	-0.0799
COCCOC(=O)N1C(=O)[C@@]2(c3cc(C#Cc4ccc(OC)cc4)ccc31)[C@H](C(N)=O)[C@H]1C(=O)O[C@H](c3ccccc3)[C@H](c3ccccc3)N1[C@@H]2c1ccc(O)cc1	0.115	-4.24 (inactive)	0.0989 (inactive)	0.0776 (inactive)	-0.844 (inactive)	-1.23	0.295	-1.2	-1.29	-0.692
CCOC1=C2C(c3ccc(C)cc3)N(S(=O)(=O)c3ccc(C)cc3)CC2n2c(=O)n(-c3ccccc3)c(=O)n2C1 (stereo not given)	0.323	-0.576 (inactive)	1.11 (inactive)	0.0331 (inactive)	0.0749 (inactive)	1.09	0.0135	0.301	0.254	0.254
C=C[C@H](C)[C@H](O)c1ccc(OCCO)cc1	-0.965	-1.45 (inactive)	0.733 (inactive)	-0.272 (inactive)	0.0034 (inactive)	-1.29	-0.209	-2.73	-1.99	-0.773
OCCCc1cc[n+](Cc2cccc(OC(F)(F)F)c2)cc1	0.012	-1.79 (inactive)	-0.781 (inactive)	-0.374 (inactive)	1.69 (inactive)	0.274	-0.0538	1.03	1.59	1.82
COc1ccc([Si](C)(C)[C@H]2[C@H](CC(=O)N3CCC[C@H]3CO)O[C@@]3(C(=O)N(Cc4cccc(N5CCC5=O)c4)c4ccccc43)[C@@H]2C)cc1	0.749	-3.02 (inactive)	0.596 (inactive)	1.66 (inactive)	-1.2 (inactive)	0.0783	-0.0132	0.633	0.594	1.49
CC(c1ccccc1)C(O)C1C=CC2C(=O)N(c3ccccc3)C(=O)C2N1Nc1ccccc1F (stereo not given)	0.0426	-2.63 (inactive)	-1.29 (inactive)	0.173 (inactive)	0.406 (inactive)	0.527	-0.125	-0.468	0.0393	-0.0558
C=CCCN(CC#C[C@H]1Oc2ccccc2S(=O)(=O)N2CCC[C@@H]12)S(=O)(=O)c1ccc(C)cc1	0.264	-1.57 (inactive)	0.592 (inactive)	0.761 (inactive)	3.31 (inactive)	-0.198	-0.0471	0.554	-0.109	0.624
CCCNC(=O)[C@@]1(c2ccc([N+](=O)[O-])cc2)CC(=O)N(CC23CC4CC(CC(C4)C2)C3)[C@@H]1c1ccc(CO)cc1I	0.572	-5.46 (inactive)	0.468 (inactive)	0.234 (inactive)	0.299 (inactive)	0.131	0.834	0.253	0.55	0.825
C=CCC(OC(C)=O)[C@@H]1[C@@H](N(Cc2ccc(-c3ccccc3)cc2)C(=O)c2ccc(C)cc2)c2cc(OCCCO)ccc2N1C(=O)Cc1ccc(OC)cc1 (stereo not given in full)	-0.0283	-0.536 (inactive)	0.307 (inactive)	0.904 (inactive)	0.429 (inactive)	1.36	-0.101	-0.691	-0.0431	0.726
CN1C(=O)C2C=CC(C(O)c3ccccc3)N(NC(=O)OC(C)(C)C)C2C1=O (stereo not given)	0.126	0.413 (inactive)	0.316 (inactive)	0.443 (inactive)	0.955 (inactive)	0.134	-0.128	-0.365	0.0838	-0.582
COc1cc(CO)cc(I)c1O[C@H]1C=C(C(=O)NCCO)C[C@@H](N(CCc2cccc(F)c2)C(=O)CCC2CCCC2)[C@@H]1O	1.38	-6.09 (inactive)	-0.986 (inactive)	6.93 (inactive)	-0.374 (inactive)	0.628	0.0872	0.727	1.26	1.89
C=C[C@H](OC)[C@@H](OC(=O)Nc1ccc(SC)cc1)c1ccc(OCCO)cc1	0.712	-1.24 (inactive)	-1.2 (inactive)	1.55 (inactive)	-0.648 (inactive)	-0.414	-0.123	0.212	0.792	0.255
CCCC[C@H]1OB(O)C[C@H]2C1=C(COc1ccccc1)C[C@H]1C(=O)N(Cc3ccccc3)C(=O)[C@H]12	-0.0155	-1.72 (inactive)	-0.375 (inactive)	1.13 (inactive)	-0.208 (inactive)	1.49	-0.0136	-0.518	0.106	1.76
O=C1C[C@@](C(=O)O)(c2ccc([N+](=O)[O-])cc2)[C@@H](c2ccc(CO)cc2I)N1CC12CC3CC(CC(C3)C1)C2	0.0743	-5.39 (inactive)	-0.142 (inactive)	0.468 (inactive)	3.72 (inactive)	0.975	-0.12	0.663	0.381	0.617
COC(=O)[C@@]1(Cc2ccc(F)cc2)[C@H]2c3cc(C(=O)N(C)C)n(Cc4ccccn4)c3C[C@H]2CN1C(=O)c1ccccc1	-0.0131	-1.17 (inactive)	-0.75 (inactive)	-0.947 (inactive)	0.431 (inactive)	0.751	0.349	1.17	1.05	-0.285
COCCOC(=O)N1C(=O)[C@@]2(c3ccccc31)[C@H](c1ccc(O)cc1)N1[C@H](c3ccccc3)[C@H](c3ccccc3)OC(=O)[C@H]1[C@@H]2C(N)=O	-0.235	-1.34 (inactive)	0.0439 (inactive)	0.208 (inactive)	1.88 (inactive)	-0.516	-0.128	-1.04	0.619	-0.218
CCOC(=O)C1=CC[C@@H](c2ccccc2)N(S(=O)(=O)c2ccc(C)cc2)[C@H]1c1ccc(C#N)cc1	0.344	-2.07 (inactive)	0.742 (inactive)	1.42 (inactive)	0.0633 (inactive)	1.31	0.066	-0.0412	0.389	-0.428
CC(C)[C@H]1COC(=O)N1C(=O)[C@H]1[C@@H](c2ccccc2)N(c2ccccc2)O[C@@H]1C	0.138	-0.917 (inactive)	-1.33 (inactive)	0.493 (inactive)	-0.688 (inactive)	0.465	-0.0989	0.167	0.624	0.506
CC(C)(C)OC(=O)CC[C@@]1(C(N)=O)N=C(c2ccc(OCCCO)cc2)O[C@@H]1c1ccccc1N=[N+]=[N-]	0.672	-0.858 (inactive)	0.61 (inactive)	0.204 (inactive)	-0.208 (inactive)	1.12	-0.0695	2.08	1.31	-0.179
C=CC[C@@]1(C(=O)NCCN2CCOCC2)N=C(c2ccc(OCCCO)cc2)O[C@@H]1c1ccccc1CN=[N+]=[N-]	0.13	-4.2 (inactive)	-0.557 (inactive)	0.526 (inactive)	-1.22 (inactive)	0.349	-0.197	0.598	1.16	-0.0578
CC(C)C(O)C1C=CC2C(=O)N(C)C(=O)C2N1N1CCCCC1 (stereo not given)	-0.0226	0.788 (inactive)	-0.775 (inactive)	-0.133 (inactive)	0.0399 (inactive)	0.482	-0.0704	-0.0881	1.29	0.192
